# Measurements reported in PubChem BioAssay (Tox21).
# Inconclusive results are not listed. A call without a number means that no potency is given here. Some structures have more than one record in an assay (separate samples or runs), and their calls can disagree. The source made the active and inactive calls. Calls follow the shape of the full dose curve.
# Target: Progesterone receptor (Homo sapiens) (UniProt P06401)
# Assay: qHTS assay to identify small molecule agonists of the progesterone receptor (PR) signaling pathway (AID 1346784); also: nearly all actives have a fitted effect of over 30% in size
# Settings: PR-UAS-bla HEK293T, beta-lactamase FRET ratio, 16 h; series mostly up to 92.4 µM; activation: at the top concentration
# Method in brief: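 Agonist mode, quantitative HTS format in a HEK 293T line expressing a UAS-controlled beta-lactamase reporter; 16 hr compound exposure at 37C in 2% charcoal-stripped FBS, then LiveBLAzer B/G FRET fluorescence.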
# Potency is read from the fitted curve at half-maximal effect.
# Sequence of Progesterone receptor (Homo sapiens) (P06401 whole entry, looked up): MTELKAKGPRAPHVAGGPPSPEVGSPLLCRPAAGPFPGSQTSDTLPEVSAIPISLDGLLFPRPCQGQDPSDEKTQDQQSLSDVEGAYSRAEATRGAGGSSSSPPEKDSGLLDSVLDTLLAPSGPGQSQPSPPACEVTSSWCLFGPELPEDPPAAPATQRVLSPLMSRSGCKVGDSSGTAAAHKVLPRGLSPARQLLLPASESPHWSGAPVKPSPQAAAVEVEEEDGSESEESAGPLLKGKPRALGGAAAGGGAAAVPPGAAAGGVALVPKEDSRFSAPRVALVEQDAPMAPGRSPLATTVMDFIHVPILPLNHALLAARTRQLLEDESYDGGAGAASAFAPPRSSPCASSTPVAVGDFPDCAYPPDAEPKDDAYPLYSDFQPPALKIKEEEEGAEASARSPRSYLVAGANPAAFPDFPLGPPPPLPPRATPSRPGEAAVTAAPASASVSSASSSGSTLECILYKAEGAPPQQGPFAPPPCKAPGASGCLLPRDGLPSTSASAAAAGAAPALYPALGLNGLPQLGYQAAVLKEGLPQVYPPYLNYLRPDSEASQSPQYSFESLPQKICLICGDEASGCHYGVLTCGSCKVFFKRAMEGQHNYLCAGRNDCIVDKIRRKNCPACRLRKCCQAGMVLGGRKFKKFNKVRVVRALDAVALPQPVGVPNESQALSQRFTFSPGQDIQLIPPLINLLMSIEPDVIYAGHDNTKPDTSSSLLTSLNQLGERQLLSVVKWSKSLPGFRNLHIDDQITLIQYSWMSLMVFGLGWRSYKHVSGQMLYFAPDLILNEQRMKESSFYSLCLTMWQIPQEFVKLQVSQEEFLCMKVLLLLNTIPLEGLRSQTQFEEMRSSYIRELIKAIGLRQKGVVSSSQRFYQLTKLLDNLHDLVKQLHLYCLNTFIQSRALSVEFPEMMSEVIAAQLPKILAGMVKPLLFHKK
SMILES,Potency,activation
CN(C)c1cccc(O)c1,inactive,–
CS(=O)(=O)Nc1ccc([N+](=O)[O-])cc1Oc1ccccc1,inactive,–
CCCCCCCCC,inactive,–
OC1CCCC1,inactive,–
NS(=O)(=O)c1cc2c(cc1Cl)NC=NS2(=O)=O,inactive,–
Nc1c(S(=O)(=O)O)cc(Br)c2c1C(=O)c1ccccc1C2=O,–,0.73% [at 42.5 µM] (inactive)
OCCOCCOCCOCCO,inactive,–
CC(C)(N=C=O)c1cccc(C(C)(C)N=C=O)c1,inactive,–
CCC(C)C=O (stereo not drawn),inactive,–
CCOC(=O)/C=C\C(=O)OCC,inactive,–
C=C(C)C(=O)OCCC[Si](OC)(OC)OC,inactive,–
CC(C)(C)C1CCC(O)CC1 (stereo not drawn),inactive,–
ClC1=C(Cl)C(Cl)(Cl)C(Cl)=C1Cl,inactive,–
Cc1cc(=O)[nH]c(C(C)C)n1,inactive,–
CCCCCC/C=C/CCCCCCCC(=O)O,inactive,–
Cc1ccc(N)c(S(=O)(=O)O)c1,inactive,–
CC1Cc2ccccc2N1NC(=O)c1ccc(Cl)c(S(N)(=O)=O)c1 (stereo not drawn),inactive,–
CC1(C)CC(N=C=O)CC(C)(CN=C=O)C1 (stereo not drawn),inactive,–
CC(C)Cc1ccccc1,inactive,–

SMILES,Potency,activation
Cc1ccc(C)c(C)c1,inactive,–
CCCCCCC(C)(C)S,inactive,–
Oc1ccc(OCc2ccccc2)cc1,inactive,–
O=S(=O)(O)c1cc(S(=O)(=O)O)c2c(N=Nc3ccccc3)c(O)ccc2c1,inactive,–
O=C1O[C@H](CO)[C@@H](O)[C@H](O)[C@H]1O,inactive,–
C[C@@H]1O[C@@H](OC[C@H]2O[C@@H](Oc3c(-c4ccc(O)c(O)c4)oc4cc(O)cc(O)c4c3=O)[C@H](O)[C@@H](O)[C@@H]2O)[C@H](O)[C@H](O)[C@H]1O,inactive,–
O=S(=O)(O)CCS,inactive,–
O=C(Oc1ccccc1)c1ccc(O)cc1,inactive,–
CC1=CC[C@H]2C[C@@H]1C2(C)C,inactive,–
O=[N+]([O-])c1cccc(Cl)c1,inactive,–
O=C(O)c1cc(-c2ccccc2)nc2ccccc12,779 nM (active) and inactive,–
C=C(C)C(=O)OCCCCCCCCCCCC,inactive,–
CNC[C@H](O)[C@@H](O)[C@H](O)[C@H](O)CO,inactive,–
CCCCCCCCCC(=O)O,inactive,–
CCCCC(CC)COC(C)=O (stereo not drawn),inactive,–
O=[N+]([O-])C(CO)(CO)CO,inactive,–
CC1=C(/C=C/C(C)=C/C=C/C(C)=C/CO)C(C)(C)CCC1,inactive,–
C=C(C#N)C(=O)OCC,inactive,–
CC(C)(CO)COC(=O)C(C)(C)CO,inactive,–
